Laboratory results reported in PubChem BioAssay (NCI).
Several values for one entry are separate records, joined by “and”; a condition that tells them apart may be missing. Equal values may be shown once. The panel holds about 79,000 compounds, 15% with a hit somewhere; the sample as a whole holds those more often. The source holds several records for some structures; these can differ, active in one and inactive in another. Activity calls are given as the source filed them. Rule as the data show it: active = growth inhibition above about 70%; inactive = the rest.

Legend:
[1] = NCI Yeast Anticancer Drug Screen. Data for the rad50 strain (AID 155);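 also: 0% = growth of vehicle-only cultures of the same strain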; settings: S. cerevisiae rad50 strain growth inhibition; at 50.0 µM; stronger effect = higher value
Method in brief: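 Cells are treated with compound, grown, and their growth is then scored against vehicle-only cultures of the same repair-deficient yeast strain.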

[2] = NCI Yeast Anticancer Drug Screen. Data for the mec2-1 strain (AID 157); settings: S. cerevisiae mec2-1 strain, at 50.0 µM, stronger effect = higher value
Method in brief: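 Growth inhibition is read against vehicle-treated controls after compound exposure of the mec2-1 yeast strain, which is defective in DNA damage repair or cell cycle control.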

[3] = NCI Yeast Anticancer Drug Screen. Data for the sgs1 mgt1 strain (AID 161);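 also: 0% = growth of cultures given vehicle only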; settings: S. cerevisiae sgs1 mgt1 strain, at 50.0 µM, stronger effect = higher value
Method in brief: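 Percent growth inhibition was derived by comparing compound-exposed mutant yeast with vehicle-exposed cultures. The strain carries alterations in DNA damage repair.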

[4] = NCI Yeast Anticancer Drug Screen. Data for the cln2 rad14 strain (AID 165);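 also: 0% = growth equal to vehicle treated cultures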; settings: S. cerevisiae cln2 rad14 strain, at 50.0 µM, stronger effect = higher value
Method in brief: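 Growth inhibition, relative to vehicle-treated controls, is the read-out. The test organism is a yeast strain with defined genetic alterations, cln2 rad14.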

[5] = NCI Yeast Anticancer Drug Screen. Data for the bub3 strain (AID 167); settings: S. cerevisiae bub3 mutant strain, at 50.0 µM, stronger effect = higher value
Method in brief: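 Part of a panel of yeast mutants defective in DNA damage repair or cell cycle regulation. Each strain is grown with compound, and inhibition is calculated relative to solvent-treated cultures.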

[6] = NCI Yeast Anticancer Drug Screen. Data for the mlh1 rad18 strain (AID 175); settings: S. cerevisiae mlh1 rad18 strain growth inhibition; at 50.0 µM; stronger effect = higher value
Method in brief: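 Cells of a genetically altered yeast strain, deficient in DNA damage repair, were treated with compound. Their growth was then compared with that of vehicle-treated cultures to give inhibition.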

Structure (SMILES) | growth inhibition [1] | growth inhibition [2] | growth inhibition [3] | growth inhibition [4] | growth inhibition [5] | growth inhibition [6]
Cc1cc(C#N)c(=S)n(C2OC(CO)C(O)C(O)C2O)c1C (stereo unspecified) | 7.4% (inactive) and 11.9% (inactive) | 9.25% (inactive) and 8.65% (inactive) | 14.2% (inactive) and 15.2% (inactive) | 7.25% (inactive) and -0.4% (inactive) | 7.8% (inactive) and 7.75% (inactive) | 24.6% (inactive) and 22.6% (inactive)
O=C(O)CCCCCCCCCCCCC1C=CCC1 (stereo unspecified) | -11.2% (inactive) and -0.55% (inactive) | -31.5% (inactive) and -17.9% (inactive) | 5.95% (inactive) and -4.1% (inactive) | -4.4% (inactive) and 9.45% (inactive) | -22.8% (inactive) and -16.8% (inactive) | -11.2% (inactive) and -6.05% (inactive)
CCOC(=O)C(N)CS (stereo unspecified) | -1.35% (inactive) and -31.1% (inactive) | -22.8% (inactive) and -66.1% (inactive) | -2.5% (inactive) and -6.05% (inactive) | -26.9% (inactive) and 7.05% (inactive) | -28.3% (inactive) and -30.7% (inactive) | 4.95% (inactive) and -27.9% (inactive)
CCCCOc1ccc2nc3cc(Cl)ccc3c(Cl)c2n1 | 1.85% (inactive) and -16.5% (inactive) | -10.8% (inactive) and -43.5% (inactive) | -9.75% (inactive) and 22.9% (inactive) | 5.7% (inactive) and 17.4% (inactive) | -12.2% (inactive) and 8.6% (inactive) | 25.8% (inactive) and 3.55% (inactive)
COc1ccccc1/C=C/C(=O)O | 30.8% (inactive) and 25.7% (inactive) | -7.85% (inactive) and 14.2% (inactive) | -5.2% (inactive) and -7.85% (inactive) | -7.8% (inactive) and -13.9% (inactive) | 3.95% (inactive) and 10.9% (inactive) | -22.4% (inactive) and 6.65% (inactive)
O=C(O)c1cccnc1 | 18.2% (inactive) and 13.2% (inactive) | 5.35% (inactive) and -7.8% (inactive) | -4.15% (inactive) and -10% (inactive) | 2.65% (inactive) and -2.6% (inactive) | 5.65% (inactive) and -0.1% (inactive) | 18.5% (inactive) and 16.7% (inactive)
CC(=O)OCC1OC(Sc2nc(-c3ccc(Cl)cc3)c(C#N)c(=O)n2C2OC(COC(C)=O)C(OC(C)=O)C(OC(C)=O)C2OC(C)=O)C(OC(C)=O)C(OC(C)=O)C1OC(C)=O (stereo unspecified) | 8.9% (inactive) and 6.85% (inactive) | 7.4% (inactive) and -3.8% (inactive) | 9.7% (inactive) and -9.1% (inactive) | -18.6% (inactive) and -12.2% (inactive) | 9.75% (inactive) and -7.95% (inactive) | 2.8% (inactive) and -46.5% (inactive)
O=C(NC(Cc1ccccc1)C(=O)O)OCc1ccccc1 (stereo unspecified) | 4.2% (inactive) and 0.2% (inactive) | 23.9% (inactive) and 6.9% (inactive) | 12.1% (inactive) and 1% (inactive) | -9.35% (inactive) and -1.55% (inactive) | 20.7% (inactive) and -5.15% (inactive) | 14.7% (inactive) and 16.9% (inactive)
Cc1ccc(S/C=C/C(=O)O)cc1 | -3% (inactive) and 19.8% (inactive) | 18.5% (inactive) and -0.1% (inactive) | 16.1% (inactive) and 20.4% (inactive) | 7.7% (inactive) and 19.2% (inactive) | -0.1% (inactive) and -6.05% (inactive) | 20.6% (inactive) and 5.45% (inactive)
Oc1ccccc1-c1nc2ccccc2o1 | 4.85% (inactive) and 8.3% (inactive) | -10.8% (inactive) and -25.2% (inactive) | -13.8% (inactive) and 7.15% (inactive) | -6.75% (inactive) and 1.4% (inactive) | 1.05% (inactive) and 24.3% (inactive) | 3.6% (inactive) and 0.9% (inactive)
O=C1CCOC2=C1COC2=O | -30.7% (inactive) and 9.5% (inactive) | -6.05% (inactive) and 17.6% (inactive) | -2.4% (inactive) and -0.6% (inactive) | -25.6% (inactive) and 12.3% (inactive) | -7.95% (inactive) and 19.6% (inactive) | -1.2% (inactive) and 16.6% (inactive)
C/C(=N\NC(=O)c1ccncc1)c1ccc(F)cc1 | 3.95% (inactive) and -7.7% (inactive) | 9.55% (inactive) and -14.3% (inactive) | 4.15% (inactive) and -16.4% (inactive) | 3.85% (inactive) and 0.7% (inactive) | 5.5% (inactive) and -28.4% (inactive) | 14.3% (inactive) and -4.6% (inactive)
COC(=O)NC1C(=O)OC(C2OC2(C)C)C1(C)C (stereo unspecified) | -4% (inactive) and -2.5% (inactive) | -22.9% (inactive) and -12.8% (inactive) | -5.3% (inactive) and -32.8% (inactive) | 4.35% (inactive) and -7.9% (inactive) | -17.1% (inactive) and -31.4% (inactive) | -6.15% (inactive) and -27.4% (inactive)
COc1c2occc2c(OC)c2c(=O)cc(C)oc12 | 20.9% (inactive) and 2.55% (inactive) | -2.15% (inactive) and -27.4% (inactive) | 16.8% (inactive) and 9.95% (inactive) | -0.65% (inactive) and 8.7% (inactive) | 7.9% (inactive) and 5.95% (inactive) | 22.1% (inactive) and 9.4% (inactive)
CCCCc1ccc(OC2OC(COC(C)=O)C(OC(C)=O)C(OC(C)=O)C2OC(C)=O)cc1 (stereo unspecified) | -29.1% (inactive) and -28.1% (inactive) | -14.3% (inactive) and 6.7% (inactive) | -42.8% (inactive) and -12.9% (inactive) | -4.35% (inactive) and 17.6% (inactive) | -32.5% (inactive) and -4.9% (inactive) | -35.5% (inactive) and -0.5% (inactive)
O=C(O)CSc1nc2ccccc2s1 | -8.8% (inactive) and -6.9% (inactive) | 1.7% (inactive) and -9.8% (inactive) | -0.85% (inactive) and -11.6% (inactive) | -28.8% (inactive) and -12% (inactive) | 9.45% (inactive) and -33.6% (inactive) | -12.7% (inactive) and -48% (inactive)
CCCCCC(Br)C(Br)CC(Br)C(Br)CCCCCCCC(=O)c1ccc2ccccc2c1O (stereo unspecified) | 2.8% (inactive) and 22.1% (inactive) | -2.05% (inactive) and 0.5% (inactive) | 10.4% (inactive) and 2.9% (inactive) | 8.05% (inactive) and -2.25% (inactive) | -18.3% (inactive) and 5.9% (inactive) | -3.1% (inactive) and 7.15% (inactive)
NC1CCCCCCC1 | 4.85% (inactive) and 5.55% (inactive) | -4.95% (inactive) and 2.2% (inactive) | 0.75% (inactive) and 3.8% (inactive) | -4.2% (inactive) and 1% (inactive) | 9.85% (inactive) and 3.6% (inactive) | 0.55% (inactive) and 2.7% (inactive)
NC(=O)Nc1ccc(Cl)cc1 | -17.2% (inactive) and 22.5% (inactive) | -11.8% (inactive) and -9.35% (inactive) | -24.8% (inactive) and -5% (inactive) | -17.9% (inactive) and -12.5% (inactive) | -4.2% (inactive) and -17.1% (inactive) | -10.9% (inactive) and 15.4% (inactive)
C/C=C/C=C/c1cc2cc3c(c(O)c2c(=O)[nH]1)C1(CC3)C(O)=c2c(=O)c3c(=O)cc(OC)c(=O)c=3c(=O)c2=C1O (stereo unspecified) | 86.8% (active) and 80.7% (active) | 89.8% (active) and 74.3% (active) | 88.7% (active) and 75.2% (active) | 81.8% (active) and 60% (inactive) | 83% (active) and 80.5% (active) | 78.6% (active)
CC(=O)c1ccc(-c2ccccc2-c2ccccc2)cc1 | -9.3% (inactive) and 43.7% (inactive) | 5.95% (inactive) and 3.5% (inactive) | 3.6% (inactive) and 16.4% (inactive) | -21.2% (inactive) and -26.1% (inactive) | -0.3% (inactive) and 4.35% (inactive) | 1.15% (inactive) and 33.1% (inactive)
